# About 1,400 (4.5%) of roughly 31,000 sequences were called active. Only a selection was taken, and actives are over-represented in it overall. Unmarked numbers belong to inactive results.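 How the source made its calls: active means median seed-adjusted z-score above 1 or below -1; inactive means the rest.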
# Assay: Novel Modifiers of Survival Motor Neuron (SMN) Protein: Gene Identification via Genome-wide siRNA Screen;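 further: luminescence tracks full-length SMN protein made from the SMN2 reporter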
# Conditions: HEK293T SMN2-luciferase reporter, siRNA knockdown, 72 h; actives lie on both sides
# Outline: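 siRNA screen, 10418 genes ×3 siRNAs; 1 pmol/well, lipid reverse transfection into HEK293T SMN2-luc reporter line. 72 h, 37 °C, 5% CO2; ONE-Glo readout. Data: neg-ctrl normalized, log10, MAD; hit = MAD >1.0 or < -1.0.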
row,Sequence,median seed-adjusted z-score
1,CUAAGAUGGUUAUCAAGAATT against SLC1A2,0.249
2,GCAUCUUCACCAAAGUCAUTT against RHEBL1,-0.268
3,CCAUAAUGAUAGAGUUUAATT against SLC24A4,0.0358
4,CCAACCACCAGAUCUAUGATT against LBX1,-0.36
5,CAUUAUCACUGGUGCACUUTT against CHN1,2.1e-05
6,GGAUUCAUCCUUACCCUCATT against PPP2R4,0.318
7,GGAUGACGGUGUCUACUCATT against CLCA1,0.015
8,GCACGGAAUUUGAACAGUATT against SOX17,-0.46
9,GGAGCGCAAGAUCACCUUATT against SSTR1,0.285
10,CACCCACCUCAGAUUGAUATT against MBTPS2,-0.324
11,GGAGUAACCUGGAUGAGGATT against C3,0.0281
12,GCCUCACAUUUUCUAAUGATT against RRM2,-3.84 (active)
13,CACCAGACAUCAAAAUCAATT against ATF7,0.903
14,CAACCUUUCUUGUUAGUAATT against DHRS7,0.255
15,CGGUCAUGCUGAUCACCUUTT against GPR119,-0.382
16,GGGAGAGUGGUGAACGUAUTT against CBR1,-0.6
17,GGCCCUUGGCCUUACUAUGTT against ACSM2B,-0.0401
18,GCAGUACGGAAGCUACCGATT against SS18L1,-0.174
19,GCUUCAUUGAGUACGAGAATT against PUF60,2.26 (active)
20,UGAACCUUGUGAUAGAUGATT against SNRPG,-3.09 (active)
21,GGACUUACGUGGAAGUAGATT against PLCB1,0.0735
22,GAGAUAACAUCAGUAGAAATT against FGF10,0
23,CUACUGGACUGAUCAAGCUTT against CTCFL,-0.362

row,Sequence,median seed-adjusted z-score
1,GCACCGUCUAUGUCACCAUTT against GAL3ST3,-0.54
2,GCCUUGCUGUUAAAGGGCATT against PARP2,-0.366
3,CAUCAAAGAUUGCACUUCATT against TOMM34,-0.503
4,CCAUUAUGAUCGUAAGGCATT against GCNT4,-0.0629
5,GAAAUCAGCCUAUGGUUUATT against NME2,-0.0728
6,GGCUGUAACGUGAACAUCATT against DAPK1,0.27
7,CGACAAUUCUUCUAGACAATT against TTC3,-1.17 (active)
8,GGGCGAUGUCCAUCCACAATT against PIF1,-0.0455
9,GAACAAAUCUGCGAGAUCATT against DIRAS2,-1.25 (active)
10,AGAAUGCACCAAACAAACATT against DOLPP1,0.00977
11,AACUUGUCGCUGCCCAAUATT against ABCA2,-1.18 (active)
12,GCUUCUUAGCUGAGGAAAATT against RDH11,-0.241
13,GCACCAACCUGACCUGUCATT against CD33,-0.355
14,GGCAGAGCCUGACCACUUUTT against LOC100137047-PLA2G4B,-0.022
15,GCAAGUGGUUUGUCAGUAATT against B3GALT5,0.144
16,CCUGCCCAGAGAUACGAAATT against SMURF1,-1.4 (active)
17,AGGUCUGGACGACAACUAUTT against MST1,-1.47 (active)
18,CACCUCCGAUAAGCCCUAUTT against ZIC2,-0.162
19,CCACAAGGGUUAUCUGUCATT against MAPK4,0.235
20,GCUUUGUAGAAUUUGCAGATT against TRNAU1AP,0.52
21,CCUUCUACAACACCAAGAATT against AGPAT2,0.38
22,CUCUCGUACUUUGAACCUATT against PANK3,-0.185
23,GCGCGCUACUUUGGGAUAATT against POLR2E,-1.25 (active)

row,Sequence,median seed-adjusted z-score
1,CCAAGAUUGUCACUCUGGATT against E2F7,-0.0972
2,CCUCGAGACUAUACGGUUATT against MED26,-1.86 (active)
3,CAAACCGAAUAGAAACUUUTT against PSMC1,-2.23 (active)
4,GUUCAGCCGUGGAAAGAAATT against WFDC6,0.0443
5,AGCUUUCUUGAGCACCUGATT against LRRC32,0.0464
6,GGAUAUGGUGAGAAUAGAATT against MTHFS,0.166
7,CGGUGCUGCUAGACGUGAATT against HSPB6,0.394
8,GCAUUGCCGAGAUCCAUGATT against PIK3R2,0.421
9,GUACCCAAGUAACAACUGUTT against CXCL11,-0.135
10,GAACCUUCGGGAGAACCUUTT against FKBPL,-1.11 (active)
11,GUGUGAAGGUAGACCGUGATT against SPATA20,0
12,CGCUUUUCGUUGUAAAUAUTT against NKX2-2,-0.0805
13,GAGCAGAUCGAGAUCAAAATT against EVI5L,0.0497
14,ACCCAGAUAUGGAUCUGCATT against TTLL10,0.211
15,GAGACUUUCUACAAUACUATT against EIF4A2,0
16,GGUUGAUGCAGACAACAAATT against LGTN,0.491
17,GGAACAUUCCUGUGCAACATT against MTMR3,0.281
18,GAAGCGACUGUUUUAGAAATT against EIF4E3,0
19,GGAUUCUAAGUACAGAGAATT against ZNF323,-0.319
20,GGAGUAAACCUCACUGACATT against TMPRSS5,1.25 (active)
21,GCUCAAGAGCUUGCACAGATT against SLC25A42,-1.02 (active)
22,CAGCCUUACUCAAUUUGUATT against EFS,-0.299
23,GAAUGUUGACUCUACUGCATT against POLR3K,0.504

# Reference: PubChem BioAssay AID1347426 (Functional Genomics Laboratory (NCATS/FGL), 2020)
